CYP2C9 activ – activators of human CYP2C9 | recombinant CYP2C9, luciferin-H conversion, luminescence; active compounds read high; factor 1 = untreated enzyme, 0 = blocked | activation factor at 5 µM | actives 1.4% (n = 96,000) | AID 1024;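 active means activation factor of 2 or more for CYP2C9 at a 5 µM dose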;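 further: 0 = sulfaphenazole-blocked wells and 1 = vehicle-only wells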
Target sequence (P11712 whole entry, looked up): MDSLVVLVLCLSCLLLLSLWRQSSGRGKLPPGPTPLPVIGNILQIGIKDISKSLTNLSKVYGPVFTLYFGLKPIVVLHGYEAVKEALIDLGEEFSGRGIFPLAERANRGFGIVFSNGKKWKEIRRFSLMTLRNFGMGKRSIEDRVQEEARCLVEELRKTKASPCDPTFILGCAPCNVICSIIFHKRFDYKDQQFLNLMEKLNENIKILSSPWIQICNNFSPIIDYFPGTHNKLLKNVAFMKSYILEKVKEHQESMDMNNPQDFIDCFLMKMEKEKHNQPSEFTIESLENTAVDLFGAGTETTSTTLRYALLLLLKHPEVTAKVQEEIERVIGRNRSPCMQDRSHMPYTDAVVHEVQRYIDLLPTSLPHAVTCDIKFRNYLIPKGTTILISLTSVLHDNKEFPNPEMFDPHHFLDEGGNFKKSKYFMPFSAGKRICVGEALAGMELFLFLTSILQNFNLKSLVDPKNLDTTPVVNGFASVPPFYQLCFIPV
E-sel TNF inh – blocks E-selectin expression induced by TNF alpha; HUVEC TNFa-induced E-selectin immunofluorescence, high content; inhibition, % at 2 µM; actives 0.71% (n = 120,000); AID 1246;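 active means inhibition above the batch mean plus 3 SD, and confirmed as a hit on visual image review, cut at about 43% in these data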;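 further: 0% = TNF-stimulated DMSO wells and 100% = unstimulated control wells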
CYP2C19 act – activators of human cytochrome P450 2C19; recombinant CYP2C19, luciferin-H EGE luminescence; active compounds read high; 0 = fully inhibited enzyme, 1 = untreated enzyme; P33261; 96,000 tested, under 10 active; activation factor at 5 µM;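 active means activation factor of at least 2 at 5 µM in the primary screen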;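 further: 0 = wells with 2.5 mM tranylcypromine and 1 = vehicle-only wells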
CYP2C9 inh – human CYP2C9 inhibition | P11712 | CYP2C9 Supersomes, luciferin-H conversion, luminescence | inhibition, % at 5 µM | actives 20% (n = 96,000) | AID 777;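 active means blocking of liver enzyme CYP2C9 beyond about 50% at 5 µM, limit read from the data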
CYP2C19 inh – human CYP2C19 inhibition | P33261 | CYP2C19 Supersomes, luciferin-H EGE luminescence, 30 min | inhibition, % at 5 µM | actives 21% (n = 96,000) | AID 778;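 active means CYP2C19 inhibition above a set limit at 5 µM in the primary screen, cut at about 50% in these data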;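 further: plate controls were negative control wells for no effect and 2.5 mM tranylcypromine positive control for full effect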
cytoskel mod – cytoskeleton assembly modification. inhibition, % at 2 µM. HUVEC TNFa F-actin phalloidin imaging, high content. actives 0.18% (n = 91,000);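 active means inhibition above the batch mean plus 3 SD and confirmed as a hit by visual image inspection, cut at about 30% in these data, passing the limit was not always enough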
* marks the source's active call; other numbers are inactive results. Compounds with a hit are over-represented: about 22% of the library has one in this group of screens.

Screening Nc1nnc(SCc2ccc(Cl)cc2)s1 returned E-sel TNF inh 0.4 and cytoskel mod 4.3.
Screening Cc1ccc(CN(c2ccc(C(=O)NCc3cccnc3)cc2)S(C)(=O)=O)cc1 returned CYP2C9 activ 0.1, E-sel TNF inh 3.8, CYP2C19 act 0.1, CYP2C9 inh 93.5*, CYP2C19 inh 93.4* and cytoskel mod 8.8.
CCN1CCN(C(=O)C2CCN(S(=O)(=O)c3cccc4cccnc34)CC2)CC1 was read as CYP2C9 activ 1.7, CYP2C19 act 1.2, CYP2C9 inh -72.4, CYP2C19 inh -15.3 and cytoskel mod -10.9.
COc1cccc(NS(=O)(=O)Cc2ccccc2)c1 was read as CYP2C9 activ 0.9, E-sel TNF inh 19.6, CYP2C19 act 0.5, CYP2C9 inh 7.9, CYP2C19 inh 48.8 and cytoskel mod -28.6.
For Cc1cccc(N(CC(=O)NC2CCCCC2)C(=O)CCCC(=O)Nc2ccccn2)c1 the results were E-sel TNF inh 1.8 and cytoskel mod -5.8.
`CCOC(=O)N1CCC(NC(=O)c2cccnc2SC)CC1` gave CYP2C9 activ 1.1, E-sel TNF inh -35.5, CYP2C19 act 0.8, CYP2C9 inh -13.3 and CYP2C19 inh 18.2.
CCN1CCN(C(=O)CN(C)S(=O)(=O)c2cc(C)ccc2OC)CC1 was read as E-sel TNF inh 11.9.
For COc1ccc(-c2nnc(-c3ccc(Br)o3)o2)cc1OC the results were CYP2C9 activ 0.7, CYP2C19 act 0.4, CYP2C9 inh 31.3, CYP2C19 inh 55.9* and cytoskel mod 11.6.
CC1CC(C)CN(c2ncc3c(n2)CC(c2ccccc2)CC3=O)C1 (stereo not drawn) was read as CYP2C9 activ 0.1, CYP2C19 act 0.3, CYP2C9 inh 89.7*, CYP2C19 inh 74.4* and cytoskel mod -6.6.
Screening Cc1c(Cl)c([N+](=O)[O-])nn1CC(=O)Nc1c(C)n(C)n(-c2ccccc2)c1=O returned CYP2C9 activ 0.9, E-sel TNF inh -17.2, CYP2C19 act 0.7, CYP2C9 inh 10.1, CYP2C19 inh 30.2 and cytoskel mod 14.6.
`Cn1cccc1/C=N/NC(=O)c1sc2ccccc2c1Cl` gave CYP2C9 activ 1.4, E-sel TNF inh 0.9, CYP2C19 act 0.5, CYP2C9 inh -37.8, CYP2C19 inh 45.5 and cytoskel mod 4.8.
O=[N+]([O-])c1ccc(C(O)CNC(=S)Nc2ccccc2)cc1 (stereo not drawn) was read as E-sel TNF inh -0.3.
CCOc1ccc(N2C(=O)C(Cl)=C(Nc3ccccc3O)C2=O)cc1 was read as CYP2C9 activ 1, E-sel TNF inh 0.2, CYP2C19 act 0.9, CYP2C9 inh -3.9, CYP2C19 inh 14.2 and cytoskel mod -12.8.
For OCCNc1ncnc2c1ncn2Cc1ccccc1 the results were CYP2C9 activ 1, CYP2C19 act 0.7, CYP2C9 inh 4.3, CYP2C19 inh 33.1 and cytoskel mod 0.0.
Screening O=C(CC1N=C2c3ccccc3N=C(SCc3ccc(F)cc3)N2C1=O)NCc1ccco1 (stereo not drawn) returned CYP2C9 activ 0.7, E-sel TNF inh -17.4, CYP2C19 act 0.9, CYP2C9 inh 32.5, CYP2C19 inh 11.6 and cytoskel mod 17.1.
Screening COc1ccc(NS(=O)(=O)Cc2ccccc2Cl)cn1 returned CYP2C9 activ 0.7, E-sel TNF inh -10.2, CYP2C19 act 0.4, CYP2C9 inh 33.2, CYP2C19 inh 63.8* and cytoskel mod 42.4.
Screening O=C(O)c1c2c(nc3ccccc13)CCCCC2 returned E-sel TNF inh 15.3.
`CN(Cc1ccccc1)C(=O)c1ccccc1NC(=O)c1ccccc1` gave CYP2C9 activ 0.9, E-sel TNF inh -44.0, CYP2C19 act 0.6, CYP2C9 inh 14.0, CYP2C19 inh 44.6 and cytoskel mod 51.3*.
O=C(CN1C(=O)NC2(CCOc3ccccc32)C1=O)Nc1ccc2c(c1)OCCO2 (stereo not drawn) was read as CYP2C9 activ 0.5, CYP2C19 act 1, CYP2C9 inh 50.1*, CYP2C19 inh 3.8 and cytoskel mod 1.7.
CC1(C)CC(=O)C=C(OC(=O)c2ccc(Cl)cc2)C1 was read as CYP2C9 activ 0.5, CYP2C19 act 0.8, CYP2C9 inh 53.1* and CYP2C19 inh 17.8.
For Cc1ccc2nc(NC(=O)CSc3nc4ccccc4o3)sc2c1 the results were CYP2C9 activ 0.4, E-sel TNF inh -8.7, CYP2C19 act 0.5, CYP2C9 inh 55.0*, CYP2C19 inh 45.1 and cytoskel mod 6.5.
`Cc1cc(C(=O)OCC(=O)NCCC(C)C)c2ccccc2n1` gave CYP2C9 activ 2.4*, CYP2C19 act 0.8, CYP2C9 inh -137.0, CYP2C19 inh 21.1 and cytoskel mod -15.1.
For CO/N=C(\Cn1ncc(N2CCCC2)c(Cl)c1=O)c1ccc(Cl)cc1 the results were CYP2C9 activ 0.7, E-sel TNF inh 0.6, CYP2C19 act 0.7, CYP2C9 inh 26.0, CYP2C19 inh 28.0 and cytoskel mod 2.5.
Screening O=[N+]([O-])c1cc2c(cc1/C=N/Nc1nc(Nc3ccccc3)nc(N3CCCCC3)n1)OCO2 returned E-sel TNF inh 56.9* and cytoskel mod 7.0.
`O=S(=O)(N/N=C/c1cn(Cc2ccccc2)c2ccccc12)c1ccccc1` gave CYP2C9 activ 0.1, E-sel TNF inh 8.2, CYP2C19 act 0.9, CYP2C9 inh 87.1*, CYP2C19 inh 14.0 and cytoskel mod -13.8.
O=C(c1ccc(Cl)c(S(=O)(=O)N2CCCCCC2)c1)N1CCN(c2ccccn2)CC1 was read as CYP2C9 activ 0.4, E-sel TNF inh 0.2, CYP2C19 act 0.7, CYP2C9 inh 56.8*, CYP2C19 inh 25.2 and cytoskel mod 10.3.
`CCCC(=O)Nc1ccc(C(=O)Nc2nnc(COCC)s2)cc1` gave E-sel TNF inh -19.6 and cytoskel mod -0.5.
For CC(C)C(OC(=O)c1cc2occc2n1C)C(=O)NCc1ccc2c(c1)OCO2 (stereo not drawn) the results were CYP2C9 activ 0.1, CYP2C19 act 0.3, CYP2C9 inh 85.3* and CYP2C19 inh 73.7*.
Screening Cc1cc(C)n(-c2ccc(C(=O)NCc3ccc4c(c3)OCO4)cc2)n1 returned CYP2C9 activ 0.5, E-sel TNF inh -6.6, CYP2C19 act 0.6, CYP2C9 inh 48.9 and CYP2C19 inh 41.5.
`CCOc1ccccc1-c1nc(-c2cc3ccccc3nc2OC)no1` gave CYP2C9 activ 1, E-sel TNF inh 9.9, CYP2C19 act 0.9, CYP2C9 inh -0.1, CYP2C19 inh 6.0 and cytoskel mod -1.7.
O=S(=O)(NCCOc1ccccc1)c1ccc2ccccc2c1 was read as CYP2C9 activ 2.1*, E-sel TNF inh 13.1, CYP2C19 act 1, CYP2C9 inh -105.2, CYP2C19 inh 1.5 and cytoskel mod -27.2.
`Cc1ccc(S(=O)(=O)N2CCN(C(=O)C3=COCCO3)CC2)cc1C` gave CYP2C9 activ 1, E-sel TNF inh 27.8, CYP2C19 act 0, CYP2C9 inh 2.7, CYP2C19 inh 97.1* and cytoskel mod 7.8.

Screening data as filed in PubChem.
